This is an account of results in PubChem BioAssay (NCATS).

Records with an inconclusive call do not appear. Unmarked numbers belong to inactive results. Calls of active or inactive are those of the source. Calls follow the shape of the dose curve; as a rule, active = well fitted curve in the direction sought with a large enough effect; inconclusive = small, poorly fitted or top-dose-only effect, or another doubt; inactive = no such curve, though single readings can be large; an effect the other way counts as inactive or inconclusive.

Assay [1] can be described thus: Primary qHTS for inhibitors of nuclear receptor binding SET domain protein 2 (NSD2) in an isogenic RCH-ACV NSD2 p.E1099K mutant (9B) (AID 1645876). (Quantitative high-throughput screening tests each substance at several concentrations.)
Assay [2] can be described thus: Primary qHTS for inhibitors of nuclear receptor binding SET domain protein 2 (NSD2) in an RCH-ACV wild type WT cells (2C) (AID 1645877).
% is scaled to controls: 0 for no effect and ±100 for the full control effect.
Also: nearly all actives have a fitted effect of over 70% in size.

Consider `CC1CC(=O)C2=C(O1)OC1(C)CCC3C(C)(C)C=CC(=O)C3(C)C1C2` (centres undefined), for which the Potency result in assay [1] and in assay [2] was “inactive” in each case.
Consider `COC(=O)[C@@]1(O)C=CC[C@@H]2[C@@]3(C)C[C@@H](c4ccoc4)OC(=O)[C@H]3CC[C@]21C`, for which the Potency result in assay [1] and in assay [2] was “inactive” in each case.
Take `COc1ccc(/C=C/C(=O)O[C@@H]2[C@@H](O)[C@H](C)O[C@@H](OC3C4C=COC(O[C@@H]5O[C@H](CO)[C@@H](O)[C@H](O)[C@H]5O)C4C4(CO)OC34)[C@@H]2O)cc1OC` (some centres undefined): the Potency result in assay [1] and in assay [2] was “inactive” in each case.
With `C=C(C(=O)O)[C@@H]1CC=C2CCC[C@H](C)[C@@]2(C)C1`, the Potency result in assay [1] and in assay [2] was “inactive” throughout.
As to `CC1=C2C3OC(=O)C(C)C3(O)CCC2(C)CCC1=O` (centres undefined), the Potency result in assay [1] and in assay [2] was “inactive” each time.
As to `COC(=O)c1ccc(O[C@@H]2O[C@H](CO)[C@@H](O)[C@H](O)[C@H]2O)c(OC)c1`, the Potency entry in assay [1] and in assay [2] was “inactive” in each case.
`CC(=O)c1c(O)cc2cccc3c2c1CC(C)(O)O3` (centres undefined): the Potency result in assay [1] and in assay [2] was “inactive” in each case.
Consider `C/C=C1/[C@H](O[C@@H]2O[C@H](CO)[C@@H](O)[C@H](O)[C@H]2O)OC=C(C(=O)OC)[C@H]1CC(=O)O[C@@H]1O[C@H](CO)[C@@H](O)[C@H](O)[C@H]1O`, for which the Potency entry in assay [1] and in assay [2] was “inactive” each time.
Turning to `C=C1C(O[C@@H]2O[C@H](CO)[C@@H](O)[C@H](O)[C@@H]2O)CC2C(C)(C)C(O)CCC2(C)C1CC/C(C)=C\CO` (some centres undefined), the Potency entry in assay [1] and in assay [2] was “inactive” in each case.
`COc1ccc(C(OC2OC(CO)C(O)C(O)C2O)C(C)O)cc1` (centres undefined): the Potency result in assay [1] and in assay [2] was “inactive” in each case.
`CC(=C/C(=O)O)/C=C/[C@]1(O)[C@@]2(C)CO[C@]1(C)C[C@H](O[C@@H]1O[C@H](CO)[C@@H](O)[C@H](O)[C@H]1O)C2`: the Potency result in assay [1] and in assay [2] was “inactive” throughout.
With `CCC(C)/C=C(C)/C=C/C1=CC2=C(Cl)C(=O)C(C)(OC(C)=O)C(=O)C2=CN1CCCC(=O)O` (centres undefined), the Potency result in assay [1] and in assay [2] was “inactive” in each case.
Consider `COc1cc(C2c3cc(O)c(OC)cc3CC(CO)C2CO)ccc1O` (centres undefined), for which the Potency entry in assay [1] and in assay [2] was “inactive” in each case.
Consider `O=C(O[C@H]1[C@@H]2C[C@@H]3OC[C@@](O)([C@H]2[C@H](O[C@@H]2O[C@H](CO)[C@@H](O)[C@H](O)[C@H]2O)O3)[C@@H]1O)c1ccccc1`, for which the Potency result in assay [1] and in assay [2] was “inactive” each time.
As to `CC(C)C1=CCC(C)(O)C(OC2OC(CO)C(O)C(O)C2O)C1` (centres undefined), the Potency result in assay [1] and in assay [2] was “inactive” throughout.
As for `CC1(C)C[C@H]2C3=CCC4[C@@]5(C)CC[C@H](O[C@H]6O[C@H](C(=O)O)[C@@H](O)[C@H](O)[C@H]6O[C@H]6O[C@H](CO)[C@@H](O)[C@H](O)[C@H]6O[C@@H]6O[C@H](CO)[C@@H](O)[C@H](O)[C@H]6O)[C@](C)(CO)C5CC[C@@]4(C)[C@]3(C)CC[C@@]2(C)[C@H](O[C@@H]2OC[C@H](O)[C@H](OC3O[C@H](CO)[C@@H](O)[C@H](O)[C@H]3O)[C@H]2O)[C@@H]1O` (some centres undefined), the outcome in assay [1] and in assay [2] was “inactive [at 9.23 µM]” throughout.
For `CN1C(=O)c2ccccc2-n2c(nc3ccccc3c2=O)/C1=C/c1ccccc1`, the Potency result in assay [1] and in assay [2] was “inactive” each time.
For the compound `O=C(O)Cc1nn(Cc2nc3cc(C(F)(F)F)ccc3s2)c(=O)c2nccnc12`, the Potency result in assay [1] and in assay [2] was “inactive” in each case.
Turning to `CC1(O)CCC2C(C(=O)O)=COC(OC3OC(CO)C(O)C(O)C3OC(=O)/C=C/c3ccc(O)cc3)C21` (centres undefined), the Potency entry in assay [1] and in assay [2] was “inactive” each time.
Take `C[C@@H]1O[C@@H](O[C@H]2[C@H](O[C@H]3[C@H](O[C@H]4CC[C@@]5(C)C(CC[C@]6(C)C5CC=C5[C@@H]7CC(C)(C(=O)O)C[C@@H](O)[C@]7(C)CC[C@]56C)[C@@]4(C)CO)O[C@H](C(=O)O)[C@@H](O)[C@@H]3O)O[C@H](CO)[C@H](O)[C@@H]2O)[C@H](O)[C@H](O)[C@H]1O` (some centres undefined): in assay [1], the activity change, negative = viability loss was -4.48% [at 9.23 µM]. In assay [2], the activity change, negative = cell killing is -5.72% [at 9.23 µM].
Turning to `CCC[C@@H]1C[C@@H](C(=O)N[C@H](C(C)Cl)[C@H]2O[C@H](SC)[C@H](O)[C@@H](O)[C@H]2O)N(C)C1` (some centres undefined), the Potency result in assay [1] and in assay [2] was “inactive” in each case.
Regarding `CC(=O)O[C@@H]1C[C@]2(C)[C@@]3(CCC4[C@@]5(C)CC[C@H](O[C@@H]6O[C@H](C(=O)O)[C@@H](O)[C@H](O[C@@H]7O[C@H](CO)[C@H](O)[C@H](O)[C@H]7O[C@@H]7O[C@@H](C)[C@H](O)[C@@H](O)[C@H]7O[C@@H]7OC[C@](O)(CO)[C@H]7O)[C@H]6O[C@@H]6O[C@H](CO)[C@H](O)[C@H](O)[C@H]6O)C(C)(C)C5CC[C@]42C)O[C@@H](O)[C@]12C3CC(C)(C)[C@@H](OC(=O)/C=C/c1ccc(O)c(O)c1)[C@@H]2OC(=O)/C=C/c1ccccc1` (some centres undefined), the activity change, negative = viability loss in assay [1] is -5.24% [at 9.23 µM]. In addition, in assay [2], the activity change, negative = cell killing was -4.25% [at 9.23 µM].
